Assay outcomes deposited in PubChem by Broad Institute.
NOMO-1 viab – STK33 inhibitor candidate reducing NOMO-1 cell viability; NOMO-1 AML viability, CellTiter-Glo luminescence, 72 h; inhibition, % (test concentration not listed); 37,000 compounds, 7.5% hits; in the data active means inhibition above about 80%; inconclusive means no clear call, values can overlap the other calls
MITF inh – inhibitors of MITF; TRPM1 promoter luciferase, luminescence, 24 h; inhibition, % (concentration not given with the values); 37,000 compounds, 0.28% hits; in the data active means inhibition above about 85%; inconclusive means no clear call, values can overlap the other calls; inactive means below about 68%;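 further: human melanocyte line stably carrying TRPM1 promoter luciferase reporter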
Shh pathway inh – Sonic Hedgehog pathway inhibition; Shh-LIGHT2 Gli-luciferase reporter, 30 h; inhibition, % (no concentration beside the values); 22,000 compounds, 2.1% hits; AID 2313;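 active means mean inhibition across valid replicates above about 65%, limit read from the data; inconclusive means mean under the limit, yet half or more replicates past it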;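 further: pathway switched on by Shh-conditioned medium diluted 1 in 25 in low serum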
Of the large screens only hits and unclear results are named; the others gave an inactive call. Sampled rows, rich in hits. Any-hit rate of the full collection: about 8.1%.

O=C(O)/C=C/CCCCCCCC(=O)O	none
CC1(C)Cc2nc(-c3ccccc3)nc(SCC(=O)Nc3cccc(C(F)(F)F)c3)c2CO1	none (no result: Shh pathway inh)
C[C@@H]1CCCCO[C@@H](CN(C)Cc2ccc(Cl)c(Cl)c2)[C@@H](C)CN([C@H](C)CO)C(=O)c2cc(NS(=O)(=O)c3cccs3)ccc2O1	NOMO-1 viab 118
O=C(CC(C(=O)O)N1CCCCC1)Nc1cccc([N+](=O)[O-])c1 (stereo not given)	none (no result: Shh pathway inh)
O=c1cc(-c2ccccc2)oc2ccc(O)cc12	none
c1ccc(-c2nnc(-c3cccc4ccccc34)o2)cc1	none
COC(=O)c1cc(OC)c(OC)cc1NC(=O)C1c2ccccc2Oc2ccccc21	none (no result: Shh pathway inh)
C[C@H](CO)N1C[C@H](C)[C@@H](CN(C)Cc2ccc(Cl)c(Cl)c2)Oc2ccc(NS(=O)(=O)c3ccc(F)cc3)cc2C1=O	none
C[C@@H]1CN([C@H](C)CO)C(=O)c2cccc(NC(=O)Nc3ccccc3)c2O[C@@H]1CN(C)C(=O)Nc1cccc2ccccc12	NOMO-1 viab 105
Nc1cc(N)nc(SCC(=O)Nc2ccc(Oc3ccccc3)cc2)n1	none (no result: Shh pathway inh)
COc1ccccc1NC(=O)c1ccc(CSc2nc3ccccc3o2)cc1	none (no result: Shh pathway inh)
C[C@@H]1CN([C@@H](C)CO)C(=O)c2cc(NC(=O)Nc3ccc(F)cc3)ccc2O[C@@H]1CN(C)Cc1ccc(-c2ccccc2)cc1	NOMO-1 viab 115
Cc1oc2c(c1C(=O)NC1CCCC1)C(=O)c1ccccc1C2=O	NOMO-1 viab 140
COc1ccccc1-c1nnc(SCC(=O)Nc2ccccc2-c2ccccc2)n1C	none (no result: Shh pathway inh)
Cc1cccc(-c2nnc(SCC(=O)Nc3ccccc3F)o2)c1	MITF inh 88 (no result: Shh pathway inh)
C=C1C(=O)O[C@H]2C1C[C@@H](OC(C)=O)[C@@]1(C)[C@@H](OC(C)=O)C[C@@H](OC(C)=O)C(=C)[C@H]21 (stereo not given in full)	NOMO-1 viab 120
CCn1c(SCC(=O)Nc2cccc3ccccc23)nnc1-c1ccc(Cl)c(Cl)c1	none (no result: Shh pathway inh)
COc1ccc(CN2C(=O)C(O)(CC(=O)c3c(C)n[nH]c3C)c3ccccc32)cc1OC (stereo not given)	none (no result: Shh pathway inh)
C[C@H](CO)N1C[C@H](C)[C@H](CN(C)C(=O)Nc2ccc(C(F)(F)F)cc2)Oc2c(NC(=O)c3ccc(-c4nccs4)cc3)cccc2C1=O	NOMO-1 viab 93
COC(=O)c1ccccc1NC(=O)c1c(NC(=O)CN2CCCCCC2)sc2c1CCC2	none (no result: Shh pathway inh)
COc1ccc(NC(=O)Nc2cccc3c2O[C@@H](CN(C)Cc2ccc(C(F)(F)F)cc2)[C@H](C)CN([C@H](C)CO)C3=O)cc1	NOMO-1 viab 84
C[C@H]1CN([C@@H](C)CO)C(=O)Cc2cc(NC(=O)Nc3ccc(F)cc3)ccc2O[C@@H]1CN(C)Cc1ccc(C(F)(F)F)cc1	NOMO-1 viab 117.3
COc1ccc(NC(=O)Nc2ccc3c(c2)CC(=O)N([C@@H](C)CO)C[C@H](C)[C@H](CN(C)Cc2ccc(Cl)c(Cl)c2)O3)cc1	NOMO-1 viab 113, Shh pathway inh inconclusive
COc1cc(O)c(C(=O)CCc2ccc(OC)c(OC)c2)c(OC)c1	none
C[C@H]1CN([C@@H](C)CO)C(=O)c2cccc(NC(=O)Nc3cccc4ccccc34)c2O[C@H]1CN(C)Cc1ccc(C(=O)Nc2ccccc2N)cc1	NOMO-1 viab 128 (no result: Shh pathway inh)
COc1c(O)cc2c(c1O)C(=O)CC(c1ccccc1)O2 (stereo not given)	none
C[C@@H]1CN([C@@H](C)CO)C(=O)Cc2cc(NC(=O)Nc3ccccc3)ccc2O[C@@H]1CN(C)Cc1ccc(C(=O)Nc2ccccc2N)cc1	NOMO-1 viab 124 (no result: Shh pathway inh)
Cc1cc(NC(=O)CSc2nc3ccccc3[nH]2)ccc1Cl	none (no result: Shh pathway inh)
O=C(Nc1ccc(I)cc1C(=O)NCc1cccnc1)c1ccccc1Cl	none (no result: Shh pathway inh)
C[C@@H]1CN([C@@H](C)CO)C(=O)c2cc(NC(=O)Cc3cn(C)c4ccccc34)ccc2O[C@@H]1CN(C)Cc1ccc(C(F)(F)F)cc1	NOMO-1 viab 106
Oc1ccc(Br)cc1CNc1nc2ccccc2[nH]1	none (no result: Shh pathway inh)
Cc1ccc(S(=O)(=O)N(C)C[C@H]2Oc3ccc(NC(=O)Nc4ccc5c(c4)OCO5)cc3CC(=O)N([C@@H](C)CO)C[C@H]2C)cc1	Shh pathway inh inconclusive
C[C@@H]1CN([C@H](C)CO)C(=O)Cc2cc(NC(=O)Nc3cccc4ccccc34)ccc2O[C@H]1CN(C)Cc1ccc(C(=O)Nc2ccccc2N)cc1	none (no result: Shh pathway inh)
C[C@H](CO)N1C[C@H](C)[C@@H](CN(C)Cc2ccncc2)Oc2ccc(NC(=O)Nc3ccc(C(F)(F)F)cc3)cc2C1=O	none
Cc1ccc(S(=O)(=O)c2ccc(-c3ccccc3)cc2)cc1	none (no result: Shh pathway inh)
C[C@H]1CN([C@@H](C)CO)C(=O)Cc2cc(NC(=O)Nc3ccc(C(F)(F)F)cc3)ccc2O[C@@H]1CN(C)S(=O)(=O)c1cn(C)cn1	none
CCOC(=O)C1CCN(S(=O)(=O)Cc2ccccc2)C1=O (stereo not given)	NOMO-1 viab 112
NC(=O)CN(Cc1ccc(F)cc1)S(=O)(=O)c1ccc(Cl)cc1	none (no result: Shh pathway inh)
Cc1cccc(C2Sc3ccccc3N=C3c4ccccc4C(=O)C32)c1 (stereo not given)	NOMO-1 viab 104
CCOC(=O)c1c(NC(=O)c2cc(-c3cccnc3)nc3c(C)cc(C)cc23)sc(C(C)=O)c1C	none (no result: Shh pathway inh)
O=C(CSc1nc2cc3ccccc3cc2[nH]1)Nc1ccccc1Cl	NOMO-1 viab 108 (no result: Shh pathway inh)
CC(C)c1ccc2c(c1)CCC1[C@](C)(C(=O)O)CCC[C@]21C (stereo not given in full)	none
C[C@H](CO)N1C[C@H](C)[C@@H](CN(C)Cc2ccc(Cl)c(Cl)c2)Oc2c(NC(=O)c3ccc(-c4nccs4)cc3)cccc2C1=O	NOMO-1 viab 116
CCn1c(SCC(=O)NC(C)(C)C)nnc1-c1cccc([N+](=O)[O-])c1	none (no result: Shh pathway inh)
CSc1cccc(NC(=O)CN(C)S(=O)(=O)c2c(C)cc(C)cc2C)c1	none (no result: Shh pathway inh)
COC(=O)C1=C(C)N(C)C(=O)NC1c1ccc(OC)c(Br)c1 (stereo not given)	none
COc1cc(C2NCCS2)cc(OC)c1OC (stereo not given)	none
C[C@H]1CN([C@@H](C)CO)C(=O)c2cc(NC(=O)Nc3ccc(F)cc3)ccc2O[C@H]1CN(C)Cc1ccc(C(F)(F)F)cc1	none
COc1cccc2cc(C(=O)NCc3ccccn3)c(=O)oc12	none (no result: Shh pathway inh)
CC(C)NS(=O)(=O)c1ccc(OCC(N)=O)cc1	none (no result: Shh pathway inh)
C[C@H]1CN([C@@H](C)CO)C(=O)Cc2cc(NC(=O)NC3CCCCC3)ccc2O[C@H]1CN(C)Cc1ccc(C(=O)Nc2ccccc2N)cc1	NOMO-1 viab 139 (no result: Shh pathway inh)
